The results in this text go back to PubChem BioAssay AID720626 (Broad Institute, 2013).

Structures are written as SMILES. Inconclusive results are not listed. Activity calls are given as the source filed them.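 The calls were made as follows: active = all three exposure times show falling viability signal with fitted midpoint dose at most twice top tested dose; inconclusive = calls differ across the three exposure times; inactive = all three exposure times inactive.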

This assay in a line: SR lymphoma cell cytotoxicity, late-stage follow-up, mechanism study for HRAS target identification, Alamar Blue fluorescence, several timepoints, dry powder (AID 720626). A general note: Alamar Blue is a resazurin reagent that responds to reducing activity.

As to `CCC(=O)N(c1ccc(OC)c(Cl)c1)C(C(=O)NCCc1ccccc1)c1cccs1` (configuration not stated), the compound was called inactive.
Under `Cc1onc(C(=O)N2CCN(C(c3ccncc3)c3ccncc3)CC2)c1[N+](=O)[O-]` stands “inactive”.
